# Data taken from PubChem BioAssay AID1159580 (chemical genetic matrix, 2015).
# Among all 5,500 compounds or so, about 2,000 (36%) were called active. Roughly 18% stayed inconclusive and do not appear here. The list shows a part of the results. A number with no mark means an inactive call. Rule as the data show it: active = normalized growth mostly below about 0.91 (no sharp cut-off); inconclusive = no clear call, values can overlap the other calls; inactive = mostly above about 0.92.
# Test: chemical genetic growth profiling, strain panel (AID 1159580);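 also: tested at 20 µM; growth read once vehicle control cultures reached saturation at 30 °C; 1 = growth at the plate median or of vehicle wells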
# Details: S. cerevisiae deletion strains, growth OD
# [1] = locus YAL013W, strain DEP1, stronger effect = lower value
# [2] = locus YAL040C, strain CLN3, stronger effect = lower value
# [3] = locus YCL061C, strain MRC1 (second series), stronger effect = lower value
# [4] = locus YDR363W, strain ESC2, stronger effect = lower value
# [5] = locus YER002W, strain NOP16, stronger effect = lower value
# [6] = locus YGR078C, strain PAC10, stronger effect = lower value
# [7] = locus YMR263W, strain SAP30, stronger effect = lower value
# [8] = locus YMR307W, strain GAS1, stronger effect = lower value
# [9] = locus YNL175C, strain NOP13, stronger effect = lower value
# [10] = locus YNL197C, strain WHI3, stronger effect = lower value
# [11] = locus YNL224C, strain SQS1, stronger effect = lower value
# [12] = locus YOR083W, strain WHI5 (second series), stronger effect = lower value
smiles,measurement,setting,value
Cc1ccccc1N1CCN(S(=O)(=O)C[C@]23CCC(CC2NC(=O)[C@@H](N)CCS(C)(=O)=O)C3(C)C)CC1 (stereo partly specified),normalized growth,[1],0.995
same,normalized growth,[2],1.01
same,normalized growth,[3],1
same,normalized growth,[4],1
same,normalized growth,[5],1.04
same,normalized growth,[6],0.999
same,normalized growth,"locus YGR229C, strain SMI1, stronger effect = lower value",1
same,normalized growth,[7],0.995
same,normalized growth,[8],0.99
same,normalized growth,[9],1.01
same,normalized growth,[10],1.01
same,normalized growth,[11],1.01
same,normalized growth,"locus YNL322C, strain KRE1, stronger effect = lower value",0.99
same,normalized growth,[12],1.04
CCCN(CCC)C1Cc2cc(OC)c(OC)cc2C1,normalized growth,[1],0.961
same,normalized growth,[2],1.05
same,normalized growth,[3],0.988
same,normalized growth,[4],0.974
same,normalized growth,[5],1.04
same,normalized growth,[7],0.985
same,normalized growth,[8],0.995
same,normalized growth,[9],1.02
same,normalized growth,[10],0.983
same,normalized growth,[11],0.994
same,normalized growth,[12],0.995
Clc1ccc(C(Cn2ccnc2)OCc2ccsc2Cl)c(Cl)c1 (stereo unspecified),normalized growth,"locus YAL021C, strain ccr4, stronger effect = lower value",0.0615 (active)
same,normalized growth,"locus YAL026C, strain drs2, stronger effect = lower value",0.0595 (active)
same,normalized growth,"locus YAL030W, strain snc1, stronger effect = lower value",0.058 (active)
same,normalized growth,"locus YBL061C, strain skt5, stronger effect = lower value",0.0605 (active)
same,normalized growth,"locus YBR009C, strain hhf1, stronger effect = lower value",0.0623 (active)
same,normalized growth,"locus YBR023C, strain chs3, stronger effect = lower value",0.0625 (active)
same,normalized growth,"locus YBR171W, strain sec66, stronger effect = lower value",0.077 (active)
same,normalized growth,"locus YBR231C, strain swc5, stronger effect = lower value",0.0613 (active)
same,normalized growth,"locus YBR279W, strain paf1, stronger effect = lower value",0.0605 (active)
same,normalized growth,"locus YCL011C, strain gbp2, stronger effect = lower value",0.0554 (active)
same,normalized growth,"locus YCL016C, strain dcc1, stronger effect = lower value",0.0612 (active)
same,normalized growth,"locus YCL061C, strain MRC1, stronger effect = lower value",0.0623 (active)
same,normalized growth,"locus YCL069W, strain vba3, stronger effect = lower value",0.0601 (active)
same,normalized growth,"locus YCR088W, strain abp1, stronger effect = lower value",0.0619 (active)
same,normalized growth,"locus YDL005C, strain med2, stronger effect = lower value",0.0727 (active)
same,normalized growth,"locus YDL040C, strain nat1, stronger effect = lower value",0.0591 (active)
same,normalized growth,"locus YDR001C, strain nth1, stronger effect = lower value",0.0593 (active)
same,normalized growth,"locus YDR069C, strain doa4, stronger effect = lower value",0.0605 (active)
same,normalized growth,"locus YDR137W, strain rgp1, stronger effect = lower value",0.0897 (active)
same,normalized growth,"locus YDR159W, strain sac3, stronger effect = lower value",0.0897 (active)
same,normalized growth,"locus YDR195W, strain ref2",0.109 (active)
same,normalized growth,"locus YDR297W, strain sur2, stronger effect = lower value",0.0576 (active)
same,normalized growth,"locus YDR334W, strain swr1, stronger effect = lower value",0.0622 (active)
same,normalized growth,"locus YDR335W, strain msn5, stronger effect = lower value",0.0604 (active)
same,normalized growth,"locus YDR392W, strain spt3, stronger effect = lower value",0.0929 (active)
same,normalized growth,"locus YEL003W, strain gim4, stronger effect = lower value",0.0528 (active)
same,normalized growth,"locus YEL037C, strain rad23, stronger effect = lower value",0.0589 (active)
same,normalized growth,"locus YEL061C, strain CIN8 (second series), stronger effect = lower value",0.0607 (active)
same,normalized growth,"locus YER015W, strain faa2, stronger effect = lower value",0.0602 (active)
same,normalized growth,"locus YER016W, strain bim1, stronger effect = lower value",0.0611 (active)
same,normalized growth,"locus YER111C, strain swi4, stronger effect = lower value",0.0729 (active)
same,normalized growth,"locus YER155C, strain BEM2 (second series), stronger effect = lower value",0.0863 (active)
same,normalized growth,"locus YFR010W, strain ubp6, stronger effect = lower value",0.0638 (active)
same,normalized growth,"locus YGL167C, strain pmr1, stronger effect = lower value",0.0775 (active)
same,normalized growth,"locus YGL173C, strain kem1, stronger effect = lower value",0.0679 (active)
same,normalized growth,"locus YGL227W, strain vid30, stronger effect = lower value",0.0627 (active)
same,normalized growth,"locus YGL240W, strain doc1, stronger effect = lower value",0.0751 (active)
same,normalized growth,"locus YGL253W, strain hxk2, stronger effect = lower value",0.0532 (active)
same,normalized growth,"locus YHR013C, strain ard1, stronger effect = lower value",0.116 (active)
same,normalized growth,"locus YHR027C, strain rpn1, stronger effect = lower value",0.0631 (active)
same,normalized growth,"locus YHR030C, strain SLT2, stronger effect = lower value",0.1 (active)
same,normalized growth,"locus YHR079C, strain IRE1, stronger effect = lower value",0.111 (active)
same,normalized growth,"locus YHR142W, strain chs7, stronger effect = lower value",0.0682 (active)
same,normalized growth,"locus YJL092W, strain hpr5, stronger effect = lower value",0.058 (active)
same,normalized growth,"locus YJL095W, strain BCK1 (second series), stronger effect = lower value",0.0564 (active)
same,normalized growth,"locus YJL095W, strain BCK1, stronger effect = lower value",0.131 (active)
same,normalized growth,"locus YJL115W, strain asf1, stronger effect = lower value",0.0715 (active)
same,normalized growth,"locus YJL129C, strain trk1, stronger effect = lower value",0.0844 (active)
same,normalized growth,"locus YJL154C, strain vps35, stronger effect = lower value",0.0606 (active)
same,normalized growth,"locus YJL164C, strain tpk1, stronger effect = lower value",0.0589 (active)
same,normalized growth,"locus YJL166W, strain qcr8, stronger effect = lower value",0.0614 (active)
same,normalized growth,"locus YJL187C, strain SWE1, stronger effect = lower value",0.058 (active)
same,normalized growth,"locus YJR066W, strain TOR1, stronger effect = lower value",-0.00364 (active)
same,normalized growth,"locus YKL160W, strain elf1, stronger effect = lower value",0.0664 (active)
same,normalized growth,"locus YKR026C, strain gcn3, stronger effect = lower value",0.0641 (active)
same,normalized growth,"locus YKR091W, strain srl3, stronger effect = lower value",0.0588 (active)
same,normalized growth,"locus YLL001W, strain dnm1, stronger effect = lower value",0.0592 (active)
same,normalized growth,"locus YLL026W, stronger effect = lower value",0.0585 (active)
same,normalized growth,"locus YLL041C, strain sdh2, stronger effect = lower value",0.0592 (active)
same,normalized growth,"locus YLR027C, strain aat2, stronger effect = lower value",0.0566 (active)
same,normalized growth,"locus YLR113W, strain HOG1, stronger effect = lower value",0.175 (active)
same,normalized growth,"locus YLR221C, strain rsa3, stronger effect = lower value",0.0562 (active)
same,normalized growth,"locus YLR258W, strain gsy2, stronger effect = lower value",0.0592 (active)
same,normalized growth,"locus YLR262C, strain YPT6 (second series), stronger effect = lower value",0.0854 (active)
same,normalized growth,"locus YLR320W, strain mms22, stronger effect = lower value",0.083 (active)
same,normalized growth,"locus YLR342W, strain FKS1, stronger effect = lower value",0.063 (active)
same,normalized growth,"locus YLR357W, strain rsc2, stronger effect = lower value",0.114 (active)
same,normalized growth,"locus YLR370C, strain arc18, stronger effect = lower value",0.0594 (active)
same,normalized growth,"locus YLR384C, strain iki3, stronger effect = lower value",0.0608 (active)
same,normalized growth,"locus YML120C, strain ndi1, stronger effect = lower value",0.0591 (active)
same,normalized growth,"locus YMR058W, strain fet3, stronger effect = lower value",0.0582 (active)
same,normalized growth,"locus YMR125W, strain sto1, stronger effect = lower value",0.0724 (active)
same,normalized growth,"locus YMR129W, stronger effect = lower value",0.057 (active)
same,normalized growth,"locus YMR205C, strain PFK2, stronger effect = lower value",0.0885 (active)
same,normalized growth,"locus YMR231W, strain pep5, stronger effect = lower value",0.0835 (active)
same,normalized growth,"locus YNL071W, strain lat1, stronger effect = lower value",0.0601 (active)
same,normalized growth,"locus YNL183C, strain NPR1, stronger effect = lower value",-4.4e-05 (active)
same,normalized growth,"locus YNL209W, strain ssb2, stronger effect = lower value",0.0596 (active)
same,normalized growth,"locus YNL248C, strain rpa49, stronger effect = lower value",0.0715 (active)
same,normalized growth,"locus YNL322C, strain KRE1 (second series), stronger effect = lower value",0.0708 (active)
same,normalized growth,"locus YNR049C, strain mso1, stronger effect = lower value",0.0574 (active)
same,normalized growth,"locus YOR001W, strain rrp6, stronger effect = lower value",0.0652 (active)
same,normalized growth,"locus YOR070C, strain gyp1, stronger effect = lower value",0.0829 (active)
same,normalized growth,"locus YOR080W, strain dia2, stronger effect = lower value",0.0656 (active)
same,normalized growth,"locus YOR083W, strain WHI5, stronger effect = lower value",0.0618 (active)
same,normalized growth,"locus YOR106W, strain vam3, stronger effect = lower value",0.0631 (active)
same,normalized growth,"locus YOR231W, strain MKK1, stronger effect = lower value",0.107 (active)
same,normalized growth,"locus YOR265W, strain rbl2, stronger effect = lower value",0.0575 (active)
same,normalized growth,"locus YOR270C, strain vph1, stronger effect = lower value",0.0903 (active)
same,normalized growth,"locus YOR290C, strain snf2, stronger effect = lower value",0.074 (active)
same,normalized growth,"locus YPL051W, strain arl3, stronger effect = lower value",0.0604 (active)
same,normalized growth,"locus YPL078C, strain atp4, stronger effect = lower value",0.0629 (active)
same,normalized growth,"locus YPL106C, strain sse1, stronger effect = lower value",0.0945 (active)
same,normalized growth,"locus YPL240C, strain hsp82, stronger effect = lower value",0.0568 (active)
same,normalized growth,"locus YPL256C, strain CLN2, stronger effect = lower value",0.133 (active)
Clc1ccc(C(c2ccc(Cl)cc2)n2cc[n+](CC(OCc3ccc(Cl)cc3Cl)c3ccc(Cl)cc3Cl)c2)cc1 (stereo unspecified),normalized growth,[2],0.071 (active)
same,normalized growth,[3],0.0506 (active)
same,normalized growth,[4],0.0687 (active)
same,normalized growth,[5],1.01
same,normalized growth,[6],0.0555 (active)
same,normalized growth,"locus YJR075W, strain HOC1, stronger effect = lower value",0.0686 (active)
same,normalized growth,[8],0.0652 (active)
same,normalized growth,[9],0.0668 (active)
same,normalized growth,[10],0.0718 (active)
same,normalized growth,[11],0.0691 (active)
same,normalized growth,[12],0.0706 (active)
